In PubChem BioAssay (Tox21):
Values joined by “and” are separate entries in the source; they are usually repeats but may differ in a detail not shown here. Equal values may be shown once. Inconclusive results are not listed. Entries that show only a call come without a potency. Active and inactive are the calls of the source. Calls follow the shape of the dose curve; as a rule, active = well fitted cell-killing curve with a large enough effect in the repeat runs; inconclusive = weak or mixed curves, or effect the other way; inactive = flat fitted curve, though single readings scatter.
Potency is read from the fitted curve at half-maximal effect.

Assay: cAMP Responsive Elements (CRE) small molecule antagonists, cell-based qHTS assay: qHTS cell viability counter screen (AID 2060913); also: nearly all actives have a fitted effect of over 40% in size
Details: CRE-bla HEK293T viability, CellTiter-Glo luminescence, 5 h; series mostly up to 92.4 µM
Summary of the method: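 CRE-bla HEK293T cells (2,000/well, 18 h) given compound plus NKH477 0.25 uM final for 3 h at 37C; viability counter-screen by CellTiter-Glo luminescence in same wells after 30 min.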
For `COc1cc(N)c(Cl)cc1C(=O)NC1CCN(Cc2ccccc2)CC1`, the Potency was “inactive”. For `CC(=O)N(O)CCCCCNC(=O)CCC(=O)N(O)CCCCCNC(=O)CCC(=O)N(O)CCCCCN`, the Potency was “inactive”. With `CC(C)Cn1cnc2c1c(=O)n(C)c(=O)n2C` the Potency was “inactive”. In the case of `CC(=O)OCCC(C)CC(C)(C)C` (stereo not drawn), the Potency is reported as “inactive”. In the case of `Oc1c(I)cc(I)c2cccnc12`, the Potency is reported as “inactive”. With `CC(O)C(C)O` (stereo not drawn) the Potency was “inactive”. With `CN(C)c1ccc(C(=C2C=CC(=[N+](C)C)C=C2)c2ccc(N(C)C)cc2)cc1` the Potency was 30.5 µM (active) and 61.1 µM (active) and 29.8 µM (active). With `CC1(C)COCN1` the Potency was “inactive”. With `c1ccc2sc(SN3CCOCC3)nc2c1` the Potency was “inactive”. In the case of `C/C=C/c1ccc(OCC)c(O)c1`, the Potency is reported as “inactive”. For `NS(=O)(=O)c1ccccc1OC(F)(F)F`, the Potency was “inactive”. With `O=P(O)(O)OP(=O)(O)O` the Potency was “inactive”. For `COCCO`, the Potency was “inactive”. For `COc1ccc(NC(C)=O)cc1`, the Potency was “inactive”. In the case of `Nc1c2c(nc3ccccc13)CCCC2O` (stereo not drawn), the Potency is reported as “inactive”. With `CCCC(C(=O)OCCN(CC)CC)(c1ccccc1)c1ccccc1` the Potency was “inactive”. For `CC(C)(C)C(=O)OCOC(=O)[C@@H]1N2C(=O)[C@@H](NC(=O)[C@H](N)c3ccccc3)[C@H]2SC1(C)C`, the Potency was “inactive”. In the case of `CCOC(=O)C1=C(C)NC(C)=C(C(=O)OC)C1c1cccc([N+](=O)[O-])c1` (stereo not drawn), the Potency is reported as “inactive”. With `O=c1[nH]c(=O)n([C@H]2C[C@H](O)[C@@H](CO)O2)cc1Br` the Potency was “inactive”. For `COc1cc2nc(N3CCN(C(=O)C4CCCO4)CC3)nc(N)c2cc1OC` (stereo not drawn), the Potency was “inactive”. For `CN(C)c1ccc(C=O)cc1`, the Potency was “inactive”. In the case of `CCCCc1ccc2cccc(S(=O)(=O)O)c2c1`, the Potency is reported as “inactive”. With `CCOC(=O)[C@@](C)(N)Cc1ccc(O)c(O)c1` the Potency was “inactive”. With `CCOC(=O)C(=O)OCC` the Potency was “inactive”. For `CC(=O)Oc1cc(C(C)C)c(OCCN(C)C)cc1C`, the Potency was “inactive”. For `CC[N+](CC)(CC(=O)Nc1c(C)cccc1C)Cc1ccccc1`, the Potency was “inactive”. For `CN1CCC(=C2c3ccccc3C=Cc3ccccc32)CC1`, the Potency was “inactive”. For `O=S(=O)(O)c1ccc(N=Nc2c(O)ccc3cc(S(=O)(=O)O)ccc23)cc1`, the Potency was “inactive”. In the case of `CCCCOC(=O)CCCCCCCCC(=O)OCCCC`, the Potency is reported as “inactive”. In the case of `COc1ccc2c(c1)c1c3n2CCN(C)C3=NCC1`, the Potency is reported as “inactive”. In the case of `NC(=O)OCC(COC(N)=O)c1ccccc1`, the Potency is reported as “inactive”. In the case of `CCOC(=O)COc1ccc(C)cc1`, the Potency is reported as “inactive”. For `CCCCCCCOC(=O)CCC`, the Potency was “inactive”. For `Nc1cccc2c1CN(C1CCC(=O)NC1=O)C2=O` (stereo not drawn), the Potency was “inactive”. In the case of `O=C(O)c1cc(-c2ccc(F)cc2F)ccc1O`, the Potency is reported as “inactive”. In the case of `N#CSCC(=O)O`, the Potency is reported as “inactive”. With `O=C(O)C1(C(=O)O)CCC1.[NH2-].[NH2-].[Pt+2]` the Potency was “inactive”. For `CCCCNS(=O)(=O)c1ccc(C)cc1`, the Potency was “inactive”. For `CC(=O)Nc1ccc(C)c(Cl)c1`, the Potency was “inactive”.

Assay: cAMP Responsive Elements (CRE) small molecule agonists, cell-based qHTS assay: qHTS cell viability counter screen (AID 2060914);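 also: viability read after 3 h of compound exposure; nearly all actives have a fitted effect of over 50% in size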
Details: CRE-bla HEK293T viability, CellTiter-Glo luminescence, 5 h; series mostly up to 92.4 µM
Summary of the method: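 Cytotoxicity counter screen multiplexed with the CRE-bla reporter assay in HEK 293T cells: 3 h compound exposure at 37 °C, followed by CellTiter-Glo luminescence measured in the same wells.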
With `COc1cc(N)c(Cl)cc1C(=O)NC1CCN(Cc2ccccc2)CC1` the Potency was “inactive”. In the case of `CC(=O)N(O)CCCCCNC(=O)CCC(=O)N(O)CCCCCNC(=O)CCC(=O)N(O)CCCCCN`, the Potency is reported as “inactive”. In the case of `CC(C)Cn1cnc2c1c(=O)n(C)c(=O)n2C`, the Potency is reported as “inactive”. With `CC(=O)OCCC(C)CC(C)(C)C` (stereo not drawn) the Potency was “inactive”. For `Oc1c(I)cc(I)c2cccnc12`, the Potency was “inactive”. For `CC(O)C(C)O` (stereo not drawn), the Potency was “inactive”. With `CN(C)c1ccc(C(=C2C=CC(=[N+](C)C)C=C2)c2ccc(N(C)C)cc2)cc1` the Potency was 48.3 µM (active) and 61.1 µM (active) and 29.8 µM (active). For `CC1(C)COCN1`, the Potency was “inactive”. In the case of `c1ccc2sc(SN3CCOCC3)nc2c1`, the Potency is reported as “inactive”. With `C/C=C/c1ccc(OCC)c(O)c1` the Potency was “inactive”. In the case of `NS(=O)(=O)c1ccccc1OC(F)(F)F`, the Potency is reported as “inactive”. With `O=P(O)(O)OP(=O)(O)O` the Potency was “inactive”. For `COCCO`, the Potency was “inactive”. In the case of `COc1ccc(NC(C)=O)cc1`, the Potency is reported as “inactive”. For `Nc1c2c(nc3ccccc13)CCCC2O` (stereo not drawn), the Potency was “inactive”. In the case of `CCCC(C(=O)OCCN(CC)CC)(c1ccccc1)c1ccccc1`, the Potency is reported as “inactive”. In the case of `CC(C)(C)C(=O)OCOC(=O)[C@@H]1N2C(=O)[C@@H](NC(=O)[C@H](N)c3ccccc3)[C@H]2SC1(C)C`, the Potency is reported as “inactive”. With `CCOC(=O)C1=C(C)NC(C)=C(C(=O)OC)C1c1cccc([N+](=O)[O-])c1` (stereo not drawn) the Potency was “inactive”. With `O=c1[nH]c(=O)n([C@H]2C[C@H](O)[C@@H](CO)O2)cc1Br` the Potency was “inactive”. In the case of `COc1cc2nc(N3CCN(C(=O)C4CCCO4)CC3)nc(N)c2cc1OC` (stereo not drawn), the Potency is reported as “inactive”. For `CN(C)c1ccc(C=O)cc1`, the Potency was “inactive”. With `CCCCc1ccc2cccc(S(=O)(=O)O)c2c1` the Potency was “inactive”. In the case of `CCOC(=O)[C@@](C)(N)Cc1ccc(O)c(O)c1`, the Potency is reported as “inactive”. In the case of `CCOC(=O)C(=O)OCC`, the Potency is reported as “inactive”. In the case of `CC(=O)Oc1cc(C(C)C)c(OCCN(C)C)cc1C`, the Potency is reported as “inactive”. With `CC[N+](CC)(CC(=O)Nc1c(C)cccc1C)Cc1ccccc1` the Potency was “inactive”. With `CN1CCC(=C2c3ccccc3C=Cc3ccccc32)CC1` the Potency was “inactive”. In the case of `O=S(=O)(O)c1ccc(N=Nc2c(O)ccc3cc(S(=O)(=O)O)ccc23)cc1`, the Potency is reported as “inactive”. For `CCCCOC(=O)CCCCCCCCC(=O)OCCCC`, the Potency was “inactive”. For `COc1ccc2c(c1)c1c3n2CCN(C)C3=NCC1`, the Potency was “inactive”. In the case of `NC(=O)OCC(COC(N)=O)c1ccccc1`, the Potency is reported as “inactive”. For `CCOC(=O)COc1ccc(C)cc1`, the Potency was “inactive”. In the case of `CCCCCCCOC(=O)CCC`, the Potency is reported as “inactive”. For `Nc1cccc2c1CN(C1CCC(=O)NC1=O)C2=O` (stereo not drawn), the Potency was “inactive”. In the case of `O=C(O)c1cc(-c2ccc(F)cc2F)ccc1O`, the Potency is reported as “inactive”. For `N#CSCC(=O)O`, the Potency was “inactive”. With `O=C(O)C1(C(=O)O)CCC1.[NH2-].[NH2-].[Pt+2]` the Potency was “inactive”. In the case of `CCCCNS(=O)(=O)c1ccc(C)cc1`, the Potency is reported as “inactive”. In the case of `CC(=O)Nc1ccc(C)c(Cl)c1`, the Potency is reported as “inactive”.
